PubChem BioAssay (NCATS)
Inconclusive results are not listed. Where a call stands in place of a potency, no number is given. The source made the active and inactive calls. Calls follow the shape of the dose curve; as a rule, active = well fitted curve in the direction sought with a large enough effect; inconclusive = small, poorly fitted or top-dose-only effect, or another doubt; inactive = no such curve, though single readings can be large; an effect the other way counts as inactive or inconclusive.

Target: Single-stranded DNA cytosine deaminase (Homo sapiens) (UniProt Q9GZX7)
Assay: Validation qHTS assay for inhibitors of Activation Induced Cytidine Deaminase (AID): AID signal (AID 1347429)
Settings: Recombinant AID, FRET ssDNA deamination with UDG, fluorescence; series mostly up to 115 µM
Outline: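 Compounds (up to 114 uM final) are tested against AID plus UDG using DJC20/DJC23 FRET substrate. Reactions incubate 4 hr at room temperature, receive NaOH for 30 min, and are read at Ex 540/Em 590 nm.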

Sequence of Single-stranded DNA cytosine deaminase (Homo sapiens) (Q9GZX7 whole entry, looked up): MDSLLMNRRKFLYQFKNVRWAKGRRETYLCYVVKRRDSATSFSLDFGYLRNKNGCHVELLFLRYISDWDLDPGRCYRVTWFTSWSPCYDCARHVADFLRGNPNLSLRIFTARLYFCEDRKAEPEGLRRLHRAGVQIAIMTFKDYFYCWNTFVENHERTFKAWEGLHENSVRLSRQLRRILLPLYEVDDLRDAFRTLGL

Row | Compound | Potency
1 | O=c1onc2n1-c1cc(Br)ccc1OC2 | inactive
2 | O=C(O)c1ccccc1Nc1ccccc1 | inactive
3 | Cc1cc2c(cc1Cl)N(C(=O)Nc1ccnc3ccccc13)CC2 | inactive
4 | CC(=O)NCCc1c[nH]c2ccc(O)cc12 | inactive
5 | CC(=O)/C(C)=N/O | inactive
6 | O=c1[nH]c2ccccc2c2ccccc12 | inactive
7 | CCCCCCC(=O)OC1CC(C)(C)NC(C)(C)C1 | inactive
8 | Cn1cc(C(F)(F)F)nc1-c1ccc(OCC(O)CNCCOc2ccc(O)c(C(N)=O)c2)cc1 (centres undefined) | inactive
9 | CN1CC(O)C(O)C(O)C1CO (centres undefined) | inactive
10 | CCN(CC)CCOC(=O)c1cc(Cl)c(N)cc1OC | inactive
11 | CN(C)C(=O)/N=N/C(=O)N(C)C | inactive
12 | CC[C@@H]1Cc2cc(O)ccc2C2=C1c1ccc(O)cc1C[C@H]2CC | inactive
13 | O=C(O)c1cc2cc(F)ccc2[nH]1 | inactive
14 | CC(=O)NNC(=O)N1Cc2ccccc2Oc2ccc(Cl)cc21 | inactive
15 | CC(=O)[C@H]1CCC2C3CC=C4C[C@@H](OS(=O)(=O)O)CC[C@]4(C)C3CC[C@@]21C (some centres undefined) | inactive
16 | CC1CCN=C(N)S1 (centres undefined) | inactive
17 | C=C(C)C1CC=C(C(=O)O)CC1 (centres undefined) | inactive
18 | COc1cc(C(O)C(=O)O)ccc1O (centres undefined) | inactive

Tested on: not listed separately
Assay: Primary qHTS for inhibitors of La Crosse Virus (LACV) - induced cell death in SH-SY5Y cells (AID 1508616);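 also: top concentration of the series differs between compounds; higher means more rescue of cells from virus-induced death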
Settings: SH-SY5Y LACV cytopathicity rescue, ATP luminescence, 6 d; series mostly up to 9.63 µM
Outline: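 Screening measures cell viability in LACV-infected SH-SY5Y cultures. Compound was added before virus (0.01 MOI), and ATP was detected by luminescence 6 days later.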

Row | Compound | Potency
19 | CCCCOc1cc(CC2CNC(=O)N2)ccc1OC (centres undefined) | inactive
20 | NCCCCN=C(N)N | inactive
21 | CSC(=N)N | inactive
22 | Nc1ccc(CCNc2ncnc3c2ncn3C2OC(CO)C(O)C2O)cc1 (centres undefined) | inactive
23 | Cn1c(=O)c2c(nc(/C=C/c3cccc(Cl)c3)n2C)n(C)c1=O | inactive
24 | O=c1ccc2c(OCCCCc3ccccc3)c3ccoc3cc2o1 | inactive
25 | CC(C)C[C@H](NC(=O)C1OC1C(=O)O)C(=O)NCCCCN=C(N)N (some centres undefined) | inactive
26 | C=CC[C@H](N)C(=O)O | inactive
27 | C[C@H]1CC2C3CCC4=CC(=O)C=C[C@]4(C)[C@@]3(Cl)[C@@H](O)C[C@]2(C)[C@@]1(O)C(=O)CO (some centres undefined) | inactive
28 | CCCn1c(=O)c2[nH]c(-c3ccc(S(=O)(=O)O)cc3)nc2n(CCC)c1=O | inactive
29 | Cc1nc2n(c(=O)c1CCN1CCC(c3noc4cc(F)ccc34)CC1)CCCC2O (centres undefined) | inactive
30 | CC(C)(C)c1ccc(/C=C/C(=O)Nc2ccc3c(c2)OCCO3)cc1 | inactive
31 | NCCCNCCCCNCCCN | inactive
32 | CC[N+](CC)(CC)CC(=O)Nc1c(C)cccc1C | inactive
33 | NCC(O)(CS(=O)(=O)O)c1ccc(Cl)cc1 (centres undefined) | inactive
34 | O=c1[nH]ccc2c(O)cccc12 | inactive
35 | COCc1nc2c([nH]1)c(=O)n(C)c(=O)n2CC(C)C | inactive
36 | CCC(=O)N1CCN(C(=O)c2ccccc2)CC1 | inactive
37 | COC(=O)C1=C(C)NC(C)=C([N+](=O)[O-])C1c1ccccc1C(F)(F)F (centres undefined) | inactive

Row | Compound | Potency
38 | CCC1(O)CC2CN(CCc3c([nH]c4ccccc34)[C@@](C(=O)OC)(c3cc4c(cc3OC)N(C=O)C3[C@]45CCN4CC=C[C@@](CC)([C@@H](OC(C)=O)[C@]3(O)C(=O)OC)[C@H]45)C2)C1 (some centres undefined) | inactive
39 | O=c1onc2n1-c1cc(Br)ccc1OC2 | inactive
40 | O=C(O)c1ccccc1Nc1ccccc1 | inactive
41 | Cc1cc2c(cc1Cl)N(C(=O)Nc1ccnc3ccccc13)CC2 | inactive
42 | CC(=O)NCCc1c[nH]c2ccc(O)cc12 | inactive
43 | CC(=O)/C(C)=N/O | inactive
44 | O=c1[nH]c2ccccc2c2ccccc12 | inactive
45 | CCCCCCC(=O)OC1CC(C)(C)NC(C)(C)C1 | inactive
46 | Cn1cc(C(F)(F)F)nc1-c1ccc(OCC(O)CNCCOc2ccc(O)c(C(N)=O)c2)cc1 (centres undefined) | inactive
47 | CN1CC(O)C(O)C(O)C1CO (centres undefined) | inactive
48 | CCN(CC)CCOC(=O)c1cc(Cl)c(N)cc1OC | inactive
49 | CN(C)C(=O)/N=N/C(=O)N(C)C | inactive
50 | CC[C@@H]1Cc2cc(O)ccc2C2=C1c1ccc(O)cc1C[C@H]2CC | inactive
51 | O=C(O)c1cc2cc(F)ccc2[nH]1 | inactive
52 | CC(=O)NNC(=O)N1Cc2ccccc2Oc2ccc(Cl)cc21 | inactive
53 | CC(=O)[C@H]1CCC2C3CC=C4C[C@@H](OS(=O)(=O)O)CC[C@]4(C)C3CC[C@@]21C (some centres undefined) | inactive
54 | CC1CCN=C(N)S1 (centres undefined) | inactive
55 | C=C(C)C1CC=C(C(=O)O)CC1 (centres undefined) | inactive
56 | COc1cc(C(O)C(=O)O)ccc1O (centres undefined) | inactive

Target: Calcium and integrin-binding protein 1 (Homo sapiens) (UniProt Q99828)
Assay: Validation qHTS for Identification of Calcium Integrin Binding protein 1 (CIB1) Competitor (AID 1508618)
Settings: CIB1-GST / FITC-alphaIIb peptide fluorescence polarization; series mostly up to 114 µM
Outline: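 Fluorescence polarization with 1 uM CIB1-GST and 100 nM FITC-alphaIIb peptide in HEPES pH 7.4, NaCl, 5 mM CaCl2, Tween20. Compounds at up to 114 uM final, preincubated with protein 15 min; read after 15 min more at RT.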

Sequence of Calcium and integrin-binding protein 1 (Homo sapiens) (Q99828 whole entry, looked up): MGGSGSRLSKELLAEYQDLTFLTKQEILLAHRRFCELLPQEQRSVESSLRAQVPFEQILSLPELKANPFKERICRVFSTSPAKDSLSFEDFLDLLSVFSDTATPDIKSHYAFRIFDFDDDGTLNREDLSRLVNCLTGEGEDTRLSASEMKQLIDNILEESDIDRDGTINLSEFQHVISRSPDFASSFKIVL

Row | Compound | Potency
57 | CCCCOc1cc(CC2CNC(=O)N2)ccc1OC (centres undefined) | inactive
58 | NCCCCN=C(N)N | inactive
59 | CSC(=N)N | inactive
60 | Nc1ccc(CCNc2ncnc3c2ncn3C2OC(CO)C(O)C2O)cc1 (centres undefined) | inactive
61 | Cn1c(=O)c2c(nc(/C=C/c3cccc(Cl)c3)n2C)n(C)c1=O | inactive
62 | O=c1ccc2c(OCCCCc3ccccc3)c3ccoc3cc2o1 | inactive
63 | CC(C)C[C@H](NC(=O)C1OC1C(=O)O)C(=O)NCCCCN=C(N)N (some centres undefined) | inactive
64 | C=CC[C@H](N)C(=O)O | inactive
65 | C[C@H]1CC2C3CCC4=CC(=O)C=C[C@]4(C)[C@@]3(Cl)[C@@H](O)C[C@]2(C)[C@@]1(O)C(=O)CO (some centres undefined) | inactive
66 | CCCn1c(=O)c2[nH]c(-c3ccc(S(=O)(=O)O)cc3)nc2n(CCC)c1=O | inactive
67 | Cc1nc2n(c(=O)c1CCN1CCC(c3noc4cc(F)ccc34)CC1)CCCC2O (centres undefined) | inactive
68 | CC(C)(C)c1ccc(/C=C/C(=O)Nc2ccc3c(c2)OCCO3)cc1 | inactive
69 | NCCCNCCCCNCCCN | inactive
70 | CC[N+](CC)(CC)CC(=O)Nc1c(C)cccc1C | inactive
71 | NCC(O)(CS(=O)(=O)O)c1ccc(Cl)cc1 (centres undefined) | inactive
72 | O=c1[nH]ccc2c(O)cccc12 | inactive
73 | COCc1nc2c([nH]1)c(=O)n(C)c(=O)n2CC(C)C | inactive
74 | CCC(=O)N1CCN(C(=O)c2ccccc2)CC1 | inactive
75 | COC(=O)C1=C(C)NC(C)=C([N+](=O)[O-])C1c1ccccc1C(F)(F)F (centres undefined) | inactive

Row | Compound | Potency
76 | CCC1(O)CC2CN(CCc3c([nH]c4ccccc34)[C@@](C(=O)OC)(c3cc4c(cc3OC)N(C=O)C3[C@]45CCN4CC=C[C@@](CC)([C@@H](OC(C)=O)[C@]3(O)C(=O)OC)[C@H]45)C2)C1 (some centres undefined) | inactive
77 | O=c1onc2n1-c1cc(Br)ccc1OC2 | inactive
78 | O=C(O)c1ccccc1Nc1ccccc1 | inactive
79 | Cc1cc2c(cc1Cl)N(C(=O)Nc1ccnc3ccccc13)CC2 | inactive
80 | CC(=O)NCCc1c[nH]c2ccc(O)cc12 | inactive
81 | CC(=O)/C(C)=N/O | inactive
82 | O=c1[nH]c2ccccc2c2ccccc12 | inactive
83 | CCCCCCC(=O)OC1CC(C)(C)NC(C)(C)C1 | inactive
84 | Cn1cc(C(F)(F)F)nc1-c1ccc(OCC(O)CNCCOc2ccc(O)c(C(N)=O)c2)cc1 (centres undefined) | inactive
85 | CN1CC(O)C(O)C(O)C1CO (centres undefined) | inactive
86 | CCN(CC)CCOC(=O)c1cc(Cl)c(N)cc1OC | inactive
87 | CN(C)C(=O)/N=N/C(=O)N(C)C | inactive
88 | CC[C@@H]1Cc2cc(O)ccc2C2=C1c1ccc(O)cc1C[C@H]2CC | inactive
89 | O=C(O)c1cc2cc(F)ccc2[nH]1 | inactive
90 | CC(=O)NNC(=O)N1Cc2ccccc2Oc2ccc(Cl)cc21 | inactive
91 | CC(=O)[C@H]1CCC2C3CC=C4C[C@@H](OS(=O)(=O)O)CC[C@]4(C)C3CC[C@@]21C (some centres undefined) | inactive
92 | CC1CCN=C(N)S1 (centres undefined) | inactive
93 | C=C(C)C1CC=C(C(=O)O)CC1 (centres undefined) | inactive
94 | COc1cc(C(O)C(=O)O)ccc1O (centres undefined) | inactive
